Data on 26 compounds can be found in PubChem BioAssay (NCATS).

The structures appear in SMILES notation. Results filed as inconclusive are left out. Calls of active or inactive are those of the source. The call rests on the fitted dose curve; in most records, active means well fitted inhibition curve with a large enough effect; inconclusive means small, poorly fitted or top-dose-only effect; inactive means no such curve, though single readings can be large or run the other way.
On the % scale 0 is the no-effect control and ±100 the full control effect; potency means the concentration at half of the fitted maximal effect.

This test has as its system Zika virus NS2B-NS3 protease (unlinked complex). Briefly: Primary screen GU Rhodamine qHTS for Zika virus inhibitors: Unlinked NS2B-NS3 protease assay (AID 1347159). Further: nearly all actives have a fitted effect of over 60% in size. The settings on record: Recombinant ZIKV NS2B-NS3 protease, Rhodamine110 substrate fluorescence; series mostly up to 107 µM; activity change, negative = inhibition: at the top concentration. The gist of the method: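 In dose–response format, inhibition of unlinked protease (25 nM) was measured with 1.5 microM bis-peptide Rhodamine110 substrate. Aprotinin served as the intraplate control.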
On the technique in general: Quantitative high-throughput screening tests each substance at several concentrations.
Turning to `COc1ccc(/C=C/C(=O)O[C@@H]2[C@@H](O)[C@H](C)O[C@@H](OC3C4C=COC(O[C@@H]5O[C@H](CO)[C@@H](O)[C@H](O)[C@H]5O)C4C4(CO)OC34)[C@@H]2O)cc1OC` (stereo partly specified), the “activity change, negative = inhibition” value was -2.42% [at 32.5 µM] (inactive). The same measure, in the same setting: with `O=C(c1ccc(NS(=O)(=O)c2cccc3cccnc23)cc1)N1CCN(CC2CC2)CC1` the figure was 5.54% (inactive); with `COC(=O)[C@H](OC(C)=O)[C@H]1C(C)(C)C(=O)[C@H]2CC3=C4CC(=O)O[C@@H](c5ccoc5)[C@]4(C)CCC3[C@@]1(C)C2=O` (stereo partly specified), -13.3% [at 57.1 µM] (inactive).

On to `CCn1nnnc1NCc1ccc(C(C)C)cc1`, for which the “activity change, negative = inhibition” value is 5.89% (inactive).

For `COc1ccc(C)c2sc(NC(=O)c3ccncc3)nc12`, the “activity change, negative = inhibition” value is 22.3% (inactive).

On to `C[C@@H]1C(=O)O[C@H]2CC34[C@H]5C[C@@H](C(C)(C)C)C36[C@@H](OC(=O)[C@@H]6O)OC4(C(=O)O5)[C@]21O` (stereo partly specified), for which the “activity change, negative = inhibition” value was 2.42% (inactive). Still for that read-out and setting: with `C=C(C)[C@@H](C)[C@H]1O[C@]23C[C@]4(CO2)C(CCC2[C@@]5(C)CC[C@H](O[C@@H]6OC[C@H](O)[C@H](O[C@@H]7O[C@H](CO)[C@@H](O)[C@H](O)[C@H]7O)[C@H]6O[C@@H]6O[C@@H](CO)[C@H](O)[C@H]6O)C(C)(C)C5CC[C@]24C)C3[C@@](C)(O)[C@@H]1OC(C)=O` (stereo partly specified) the figure was -24.2% [at 32.5 µM] (inactive). For `CCCCN(CCCC)C(=O)CN1C[C@H](c2ccc3c(c2)OCO3)[C@@H](C(=O)O)[C@@H]1c1ccc(OC)cc1`, the Potency is 28.2 µM (active). Same read-out and setting: for `COc1cc(-c2cccc(O)c2)cc2c1OCO2` the value was 35.5 µM (active). Same read-out and setting: for `CCN[C@@H]1C[C@H](N)[C@@H](O[C@H]2OC(CN)=CC[C@H]2N)[C@H](O)[C@H]1O[C@H]1OC[C@](C)(O)[C@H](NC)[C@H]1O` the value was “inactive”. In the case of `Nc1nc(CC(=O)Nc2ccc(CCNCC(O)c3ccccc3)cc2)cs1` (stereo unspecified), the “activity change, negative = inhibition” value was 16.3% (inactive). Still for that read-out and setting: for `C=CC(C)(O)CC/C=C(\C)C(=O)OCC1OC(OC2CCC3(C)C(CCC4(C)C3CC=C3C5CC(C)(C)C(O)CC5(C(=O)O)CCC34C)C2(C)C)C(O)C(OC2OC(CO)C(O)C(OC3OC(CO)C(O)C(OC4OC(COC5OC(CO)C(O)C(O)C5O)C(O)C(O)C4O)C3O)C2O)C1O` (stereo unspecified) the value was 5.91% [at 19.1 µM] (inactive). Same read-out and setting: with `OC[C@H]1O[C@@H](Oc2cc(O)cc(/C=C/c3ccc(O)cc3)c2)[C@H](O)[C@@H](O)[C@@H]1O` the figure was 1.54% (inactive).

As for `CC(/C=C/C1(O)C(C)(C)CC(O)CC1(C)O)OC1OC(CO)C(O)C(O)C1O` (stereo unspecified), the “activity change, negative = inhibition” value was 8.33% [at 57.1 µM] (inactive). On the same count and under the same terms, for `C[C@@H]1O[C@@H](OC[C@H]2O[C@@H](OCC3CCC4CC3C4(C)C)[C@H](O)[C@@H](O)[C@@H]2O)[C@H](O)[C@H](O)[C@H]1O` (stereo partly specified) the value was -24.3% [at 57.1 µM] (inactive). Still for that read-out and setting: for `CCCn1cnc2c(NCc3ccccc3)nc(N[C@H](CC)CO)nc21` the value was -16% (inactive); for `COc1cc(C(=O)OC[C@H]2O[C@H](O[C@@]3(CO)O[C@@H](CO)[C@H](O)[C@H]3O)[C@H](O)[C@@H](O)[C@@H]2O)ccc1O`, 1.55% [at 57.1 µM] (inactive); for `CC(C)=CCC[C@](C)(O[C@@H]1O[C@H](CO[C@@H]2OC[C@@H](O)[C@H](O)[C@H]2O)[C@@H](O)[C@H](O)[C@H]1O)[C@H]1CC[C@]2(C)[C@@H]1[C@H](O)C[C@@H]1[C@@]3(C)CC[C@H](O[C@@H]4O[C@H](CO)[C@@H](O)[C@H](O)[C@H]4O[C@@H]4O[C@H](CO)[C@@H](O)[C@H](O)[C@H]4O)C(C)(C)[C@@H]3CC[C@]12C`, 34.8% [at 57.1 µM] (inactive). With `C=C[C@H]1[C@H](O[C@@H]2O[C@H](CO)[C@@H](O)[C@H](O)[C@H]2O)OC=C2C(=O)OCC[C@]21O`, the Potency was 35.5 µM (active).

With `C=C1CC[C@H]2[C@@H](/C=C(\C)C(=O)[C@@]3(OC(C)=O)C[C@H](C)[C@H](OC(C)=O)[C@@H]3[C@H]1OC(C)=O)C2(C)C`, the Potency was 7.94 µM (active). The same measure, in the same setting: with `C=Cc1cc(O)cc2nc(-c3ccc(O)c(F)c3)oc12` the figure was 35.5 µM (active).

Turning to `CC(=O)c1c(O)cc2cccc3c2c1CC(C)(O)O3` (stereo unspecified), the Potency was 35.5 µM (active). Turning to `O=C(O)c1cc(O[C@@H]2O[C@H](CO[C@@H]3OC[C@@H](O)[C@H](O)[C@H]3O)[C@@H](O)[C@H](O)[C@H]2O)c2ccccc2c1O`, the “activity change, negative = inhibition” value was -17.1% [at 57.1 µM] (inactive). Take `CC(C)(O)c1ccc2c(c1)C(=O)CC1[C@](C)(CO)CCC[C@]21C` (stereo partly specified): the Potency was 31.6 µM (active). For `COc1cccc(-c2ccc([C@@H](Oc3cc(-c4ccc(C[C@H](N)C(=O)O)cc4)nc(N)n3)C(F)(F)F)cc2)c1`, the Potency is 22.4 µM (active). Regarding `CNC(=O)Nc1ccc(OC)c(NC(=O)NC(=O)c2cc(F)c(F)cc2Cl)c1`, the “activity change, negative = inhibition” value was -19% (inactive).
